NR3A LBD binder = modulators (binders) of human NR3A ligand-binding domain | Tm shift relative to glycine control, % at 25 µM | NR3A LBD differential scanning fluorimetry, Tm shift; 0% = protein alone, 100% = glycine-bound protein | 340,000 compounds, 2.5% hits;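 active = melting temperature shift of at least 10% of the positive control shift, at one fixed dose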
MPTP block = permeability transition pore inhibition; isolated mouse mitochondria, Ca2+ swelling absorbance, 30 min; inhibition, % at 10 µM; 360,000 compounds, 1.4% hits; AID 602449;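 active = inhibition of 50% or more, scaled per plate between neutral and stimulator controls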;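 also: 0% = DMSO wells given calcium and 100% = 1 mM EGTA wells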
ANO1 activ = mouse TMEM16A channel activation, primary screen | Q8BHY3 | HEK293 TMEM16A/YFP-H148Q/I152L, iodide quench fluorescence; hits give low values | B-score at 10 µM | 340,000 compounds, 0.3% hits | AID 623877;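 active = fluorescence-ratio B-score plate-corrected deviation score at least 3 library SD below zero, with starting fluorescence score within 5 deviations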;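 also: channel opened by trigger with iodide after compound preincubation; score built on the fluorescence ratio of max minus min over baseline; more negative score means more quench and so TMEM16A activation or potentiation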
Target sequence (Q8BHY3 whole entry, looked up): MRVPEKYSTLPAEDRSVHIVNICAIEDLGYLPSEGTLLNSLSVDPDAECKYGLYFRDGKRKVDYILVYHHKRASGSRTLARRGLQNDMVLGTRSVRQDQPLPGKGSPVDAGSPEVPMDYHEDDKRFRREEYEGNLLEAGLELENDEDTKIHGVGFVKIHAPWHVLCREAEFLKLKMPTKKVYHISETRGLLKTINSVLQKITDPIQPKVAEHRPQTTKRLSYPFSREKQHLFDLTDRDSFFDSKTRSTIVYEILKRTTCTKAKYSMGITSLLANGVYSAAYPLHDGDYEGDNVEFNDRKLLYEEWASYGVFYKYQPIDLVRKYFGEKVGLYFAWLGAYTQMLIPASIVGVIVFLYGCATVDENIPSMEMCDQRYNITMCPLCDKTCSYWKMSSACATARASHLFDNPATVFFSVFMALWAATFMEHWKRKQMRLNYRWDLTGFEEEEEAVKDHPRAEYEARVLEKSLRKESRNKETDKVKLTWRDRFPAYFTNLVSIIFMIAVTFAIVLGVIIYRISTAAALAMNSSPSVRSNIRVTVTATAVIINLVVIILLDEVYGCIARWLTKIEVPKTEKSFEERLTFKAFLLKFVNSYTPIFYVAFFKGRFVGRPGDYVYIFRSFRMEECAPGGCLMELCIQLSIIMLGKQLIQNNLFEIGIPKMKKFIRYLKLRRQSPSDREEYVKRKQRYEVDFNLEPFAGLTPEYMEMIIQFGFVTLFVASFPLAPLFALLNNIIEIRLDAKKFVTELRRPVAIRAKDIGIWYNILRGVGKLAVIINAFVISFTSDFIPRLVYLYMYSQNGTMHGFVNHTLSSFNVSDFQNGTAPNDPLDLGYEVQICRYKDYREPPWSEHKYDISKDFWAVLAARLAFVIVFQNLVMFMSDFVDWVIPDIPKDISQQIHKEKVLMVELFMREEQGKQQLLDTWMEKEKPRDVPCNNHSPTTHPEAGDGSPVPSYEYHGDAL
CRFBP-R2 agonist = agonists of human CRF-binding protein/CRF-R2 receptor complex; HEK293 CRF-R2/CRF-BP, calcium dye fluorescence (FLIPR); percent of saturating CRF peptide response; activation, % at 13.2 µM; 350,000 compounds, 0.46% hits; AID 588473;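 active = activation of at least 50%, plus an integration ratio under a set limit after plate pattern correction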;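 also: plate controls were neutral control wells without compound for no effect and CRF at EC100 for full effect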
TMEM16A inh = mouse TMEM16A channel inhibition, primary screen | normalized B-score (activity score, 25-100; higher = stronger inhibition) at 10 µM | HEK293 TMEM16A/YFP iodide influx fluorescence, ionomycin | 310,000 compounds, 1.2% hits;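 active = ratio plate-corrected score three or more library SD toward inhibition, starting fluorescence score within five deviations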;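 also: score derived from kinetic fluorescence span divided by baseline fluorescence per well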
CRFR2-BP antag = blocks CRF-induced signaling of the CRF-BP/CRF-R2 complex; HEK293 CRF-R2/CRF-BP, CRF-induced calcium fluorescence; inhibition, % at 11.8 µM; AID 588475; 350,000 compounds, 0.59% hits;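 active = inhibition of the ligand-induced calcium signal above about 50% at the single tested concentration, limit read from the data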
Active calls of the source: *; i = inactive; nt = no result given. In the library only some 5.1% were active in any assay of this set; here they are far more common.

SMILES | NR3A LBD binder | MPTP block | ANO1 activ | CRFBP-R2 agonist | TMEM16A inh | CRFR2-BP antag
CCN1C(=O)c2cccc3c(Cl)ccc(c23)C1=O | 1 | -5 | i | -3 | i | -10
O=C(CN1C(=O)S/C(=C/c2ccncc2)C1=O)Nc1ccccc1 | 0 | -1 | i | 4 | i | -32
COC(=O)c1c(NC(=O)COC(=O)c2ccccc2O)sc2c1CCCCC2 | 4 | 2 | i | 3 | i | -28
O=C(/C=C/c1cccc(Cl)c1)Nc1ncccn1 | -3 | -1 | i | -3 | i | 6
CN(C)CCCC(C)(O)C(Cc1ccccc1)c1ccccc1 (stereo not drawn) | 14* | 0 | i | -1 | i | -12
O=C(Nc1ccc2c(c1)OCO2)c1cc(C2CCCCN2C(=O)c2ccc(Cl)cc2)on1 (stereo not drawn) | nt | 0 | nt | nt | nt | nt
O=[N+]([O-])c1cc(S(=O)(=O)Nc2ccccc2)ccc1N1CCN(c2ccc(O)cc2)CC1 | -6 | 1 | i | 0 | i | -18
Cc1nc(C(F)(F)F)ccc1C(=O)N1CCC1(C)C(=O)NS(=O)(=O)c1ccc(C(C)(C)C)cc1 (stereo not drawn) | nt | 0 | nt | nt | nt | nt
CC1CC(C)CN(C(=O)C(C)N2CCN(S(=O)(=O)c3ccc(C(F)(F)F)cc3)CC2)C1 (stereo not drawn) | 2 | 1 | i | 1 | nt | -4
CC1=[N+]([O-])C(C)(C)N(O)C1(C)C | -1 | 0 | i | 152* | i | -143
COC(=O)C[C@H]1C=C[C@@H](NS(=O)(=O)c2ccccc2)[C@@H](CO)O1 | nt | -2 | nt | nt | nt | nt
O=C(N/N=C/c1ccc([N+](=O)[O-])cc1)c1cc(-c2ccc3c(c2)OCO3)n[nH]1 | 2 | -1 | i | -1 | i | -1
Cc1nc(NC(=O)/C=C/c2ccccc2)sc1C(=O)NCCO | -1 | 2 | i | 0 | i | -13
O=C1C(Cl)=C(Nc2ccccc2O)C(=O)N1c1ccccc1 | -7 | 7 | nt | 3 | i | 7
CCOC(=O)N1CCN(C(=O)c2c[nH]c3ccc(S(=O)(=O)N(C)c4cccc(C)c4)cc3c2=O)CC1 | 0 | -2 | -6.3* | 82* | i | -62
COc1ccc(C2NC(=O)NC(C)=C2C(=O)OC2CCC(C)CC2)cc1 (stereo not drawn) | 0 | 0 | i | -2 | i | -9
COC(=O)c1sc(NC(=O)c2oc3ccccc3c2C)nc1C | -5 | 0 | i | -1 | i | 22
Cn1c(CCN2CCN(c3ccccn3)CC2)nc2cc(NS(=O)(=O)c3ccccc3)ccc21 | 1 | 0 | i | -1 | i | -7
CCOC(=O)c1sc(NC(=S)NC(=O)c2cccc(OC)c2)nc1C | 0 | 1 | i | 58* | i | -1
CCOc1ccc(NS(=O)(=O)c2ccc(C(=O)NCC(c3ccco3)N3CCCC3)cc2)cc1 (stereo not drawn) | 0 | 0 | i | 63* | nt | -42
NC1=NC(=O)/C(=C/c2ccccc2OS(=O)(=O)c2ccc3ccccc3c2)S1 | 18* | 0 | i | 23 | i | -53
COc1ccc(Br)cc1/C=N/Nc1ccccn1 | -1 | 1 | i | 2 | i | -26
COc1ccc(-n2ncc(C(C)NS(=O)(=O)c3cc(C)sc3C)c2C)cc1 (stereo not drawn) | nt | 2 | nt | -5 | nt | 51*
O=C(COC(=O)COc1ccc(Cl)cc1)Nc1ccc(F)c([N+](=O)[O-])c1 | 12* | 1 | i | -2 | i | 44
O=C(CSc1ccccn1)Nc1ccc2c(c1)oc1ccccc12 | 26* | 3 | i | 0 | i | -42
SMILES | NR3A LBD binder | MPTP block | ANO1 activ | CRFBP-R2 agonist | TMEM16A inh | CRFR2-BP antag
CN(C)CCN(C(=O)c1ccc2ccccc2c1)c1nc2cc3c(cc2s1)OCCO3 | 13* | 0 | i | 0 | i | -15
CN1CCN(Cc2c(O)ccc3cc(-c4ccccn4)c(=O)oc23)CC1 | 1 | -1 | i | 63* | i | -7
Cc1cc(C)c2c(N)c(-c3nc4ccccc4[nH]3)sc2n1 | 4 | 0 | i | -3 | i | 17
COc1cc2ccccc2cc1C(=O)N/N=C/c1ccc2c(c1)OCO2 | 12* | 0 | i | -1 | i | 53*
Cc1cc(NC(=O)CCNS(=O)(=O)c2cc(Br)cnc2N)ccc1Br | 21* | 10 | i | -1 | i | -22
CCOC(=O)c1cc(-c2ccccc2)nn1CC1CC(c2ccc(OC)cc2)=NO1 (stereo not drawn) | 13* | 0 | i | 7 | nt | -5
Cc1ccc(CN2CC(C(=O)N3CC=C(c4ccccc4)CC3)CC2=O)cc1 (stereo not drawn) | 2 | -2 | i | -1 | i | -7
COc1ccc(C(=O)c2c(N)sc3c2CCN(C(=O)OC(C)(C)C)C3)cc1 | 13* | 5 | i | 3 | i | -6
CCOC(=O)C1CCN(C(=O)c2cccc(S(=O)(=O)N3CCCc4ccccc43)c2)CC1 | -4 | 0 | i | 3 | nt | 11
CCOC(=O)c1c(N)sc(C(=O)Nc2ccccc2)c1C | 27* | -2 | i | -1 | i | 5
CC(=O)Nc1ccc(Nc2nc(Cl)nc(Nc3ccc(NC(C)=O)cc3)n2)cc1 | 13* | 1 | i | -4 | i | 5
C[C@@H]1CN([C@@H](C)CO)C(=O)Cc2cc(NC(=O)Nc3cccc4ccccc34)ccc2O[C@@H]1CN(C)Cc1ccc(C(F)(F)F)cc1 | 13* | 2 | i | 0 | nt | -4
COc1ccc(Cl)cc1NC(=O)C(C)OC(=O)c1ccc(NS(=O)(=O)c2ccc3[nH]c(=O)[nH]c3c2)cc1 (stereo not drawn) | 18* | 0 | i | 0 | i | 6
Fc1ccc(C2=CC(c3ccc(Br)o3)n3ncnc3N2)cc1 (stereo not drawn) | -8 | 0 | i | 192* | i | -151
COc1ccc(-c2csc(NC(=O)CN3C(=O)C4CC=CCC4C3=O)n2)cc1OC (stereo not drawn) | -1 | -1 | i | 2 | i | 57*
Cc1ccc(/C=C2\SC(=S)N(CCCC(=O)Nc3nccs3)C2=O)cc1 | 10* | 2 | i | 0 | i | -16
Cc1ccc(S(=O)(=O)N2CCOC2CNC(=O)C(=O)NCCN(C)C)cc1 (stereo not drawn) | 13* | 3 | i | -1 | i | 18
COc1ccc(NC(=O)CC2C(=O)N(c3ccc(Cl)cc3)C(=S)N2NC(=O)c2cccc(F)c2)cc1 (stereo not drawn) | 16* | 1 | i | 0 | i | -22
CN1C(C(=O)NCc2cccc(C(F)(F)F)c2)CC2Cn3c(nc4cc5ccccc5cc43)C21 (stereo not drawn) | 0 | -2 | i | -1 | i | -3
C=C(C)COc1ccc(-c2[nH]ncc2Oc2ccc(OC)cc2)c(O)c1 | 9 | 26 | i | 4 | i | 39
COC(=O)Nc1nnc(-c2ccncc2)s1 | 2 | -4 | i | -2 | i | -2

High-throughput results deposited in PubChem BioAssay by several laboratories.
